# Data as given in PubChem BioAssay AID1345085 (National Center for Advancing Translational Sciences (NCATS), 2018).
# Records with an inconclusive call do not appear. A number with no mark means an inactive call. Calls of active or inactive are those of the source. Calls come from the whole dose curve; as a rule, active = well fitted cell-killing curve with a large enough effect; inconclusive = small, poorly fitted or top-dose-only effect, or effect the other way; inactive = no such curve, though single readings can be large or run the other way.
# System: PA-1
# Test: Confirmatory qHTS for gynecologic anti-cancer compounds from libraries of approved drugs and bioactive compounds; note: nearly all actives have a fitted effect of over 55% in size
# Conditions: gynecologic cancer cell panel viability, ATPlite luminescence, 48 h; series mostly up to 57.6 µM; activity change, negative = viability loss: at the top concentration
# Outline: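 Viability is measured as ATP-dependent luciferase light using ATPlite, read 15 min after reagent addition at room temperature. Compounds, in DMSO, span 57.5 uM down to 0.977 nM over 11 threefold steps for 48 h.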
# % is set by controls: 0 for no effect and ±100 for the full control effect; potency is the fitted concentration of half-maximal effect.
SMILES,Potency,"activity change, negative = viability loss"
CNC(=O)c1nn(C)c2c1C(C)(C)Cc1cnc(Nc3ccc(N4CCN(C)CC4)cc3)nc1-2,0.769 µM (active),
CCN1CCN(Cc2ccc(Nc3ncc(F)c(-c4cc(F)c5nc(C)n(C(C)C)c5c4)n3)nc2)CC1,2.43 µM (active),
Cc1csc(NC(=O)c2sc3nc4c(c(C(F)(F)F)c3c2N)CCC4)n1,3.43 µM (active),
COCCOc1ccc2c(c1)ncn2-c1ccc2cccc(N3CCC(N)CC3)c2n1,4.85 µM (active),
CC(C)c1nn(-c2c(Cl)cccc2Cl)c2nc(Cc3ccc(OCCO)cc3)[nH]c(=O)c12,0.0968 µM (active),
Cn1cnc([N+](=O)[O-])c1Sc1ncnc2nc[nH]c12,5.44 µM (active),
COc1cc2c(NC3CCN(C(C)C)CC3)nc(C3CCCCC3)nc2cc1OCCCN1CCCC1,17.2 µM (active),
O=C(O)c1ccc(Nc2ncc3c(n2)-c2ccc(Cl)cc2C(c2c(F)cccc2F)=NC3)cc1,0.968 µM (active),
CC(C)n1nc(-c2cc3cc(O)ccc3[nH]2)c2c(N)ncnc21,13.7 µM (active),
O=C(/C=C/c1cccc(S(=O)(=O)Nc2ccccc2)c1)NO,0.595 µM (active),
CC[C@@]1(O)C(=O)OCc2c1cc1n(c2=O)Cc2cc3c(CN(C)C)c(O)ccc3nc2-1,0.273 µM (active),
Oc1cn2c(n1)Nc1ccc(Cl)c(Cl)c1C2,,5.17% [at 19.5 µM]
Cc1cc(Nc2nc(N[C@@H](C)c3ccc(F)cc3)c(C#N)cc2F)n[nH]1,3.06 µM (active),
Cc1cnc(Nc2ccc(CN3CCOCC3)cc2)nc1Nc1cccc(S(=O)(=O)NC(C)(C)C)c1,2.17 µM (active),
